Assay results: PubChem BioAssay AID602410 (Johns Hopkins Ion Channel Center, 2012)
The campaign covered roughly 340,000 compounds. About 2,800 (0.82%) were called active.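 Rule for the calls: active = B-score under library mean minus 4 SD, starting fluorescence ratio at most library mean plus 5 SD; inactive = the rest.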 Only a selection was taken, and actives are over-represented in it overall.

What follows are compounds tested against Potassium channel subfamily K member 3 (Homo sapiens) (UniProt O14649) (assay: blockers of TASK1 two-pore potassium channel – CHO cells, FluxOR thallium flux, B-score, primary screen (AID 602410;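 for B-score: more negative B-score means stronger inhibition of thallium flux through KCNK3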)). Conditions: CHO-KCNK3 thallium flux, FluxOR fluorescence, at 10 µM; active compounds read low.
Sequence of Potassium channel subfamily K member 3 (Homo sapiens) (O14649 whole entry, looked up): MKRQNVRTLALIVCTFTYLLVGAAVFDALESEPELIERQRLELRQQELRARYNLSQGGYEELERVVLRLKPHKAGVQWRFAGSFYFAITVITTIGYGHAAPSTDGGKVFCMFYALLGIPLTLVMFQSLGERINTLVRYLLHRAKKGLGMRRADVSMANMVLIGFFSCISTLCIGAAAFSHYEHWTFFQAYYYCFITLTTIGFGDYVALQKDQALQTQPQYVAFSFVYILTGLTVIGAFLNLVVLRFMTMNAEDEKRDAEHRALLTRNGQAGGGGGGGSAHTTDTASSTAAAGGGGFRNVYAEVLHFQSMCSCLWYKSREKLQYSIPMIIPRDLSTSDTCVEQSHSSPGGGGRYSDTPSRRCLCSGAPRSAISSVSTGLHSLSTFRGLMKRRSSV
With `Cc1cc(=O)oc2c(C)c(OC(C)C(=O)NC3CCN(Cc4ccccc4)CC3)ccc12` (centres undefined) the B-score was “inactive”.
In the case of `COc1cccc(/C=N/Nc2ccc(S(=O)(=O)Nc3ccccc3C(=O)O)cc2[N+](=O)[O-])c1O`, the B-score is reported as “inactive”.
In the case of `CCCCC(=O)Nc1ccccc1N1CCN(c2ccc(F)cc2)CC1`, the B-score is reported as -9.06 (active).
`O=C(Oc1ccc(Br)cc1C(=S)N1CCOCC1)c1cccc([N+](=O)[O-])c1` was tested, and the B-score was -11.4 (active).
With `COc1ccc(-c2cc(C(=O)N(C)CC(=O)Nc3ccccc3Cl)c3ccccc3n2)cc1OC` the B-score was “inactive”.
With `O=C(c1ccc(F)cc1)C1CCN(Cc2cn[nH]c2-c2ccccc2)CC1` the B-score was “inactive”.
For `Cc1ccc(S(=O)(=O)N2CCN(CC(=O)N/N=C/c3ccc(Br)s3)CC2)cc1`, the B-score was “inactive”.
For `CCc1ccc2nc3sc(C(=O)Nc4nnc(CC)s4)c(N)c3cc2c1`, the B-score was -9.98 (active).
In the case of `Cc1cc(C)cc(C(=O)NCCN2CCOCC2)c1`, the B-score is reported as “inactive”.
In the case of `Cc1nnc(C)c2c(C)n(N)c(C)c12`, the B-score is reported as “inactive”.
`Cc1ccc(S(=O)(=O)NNC(=S)NC(C)(C)C)cc1` was tested, and the B-score was “inactive”.
For `COCC(=O)Nc1cc(C(=O)OC)cc(C(=O)OC)c1`, the B-score was “inactive”.
With `O=C(c1cc(-c2cccc(O)c2)on1)N1CCc2ccccc2C1` the B-score was “inactive”.
For `O=C(CC1CCCCC1)Nc1c2c(nn1-c1ccc(F)cc1)CS(=O)(=O)C2`, the B-score was “inactive”.
For `COc1ccc(CC(=O)NCc2nnc(SCC(=O)Nc3nccs3)n2C)cc1`, the B-score was “inactive”.
For `Cc1ccc(OCC(=O)c2cc(C)n(Cc3ccco3)c2C)c([N+](=O)[O-])n1`, the B-score was “inactive”.
In the case of `CCCCC(NC(=O)c1cccc(Br)c1)C(=O)O` (centres undefined), the B-score is reported as “inactive”.
With `CCOc1c(Br)cc(/C=C2\C(=O)N(CCC#N)N=C2C)cc1OC` the B-score was “inactive”.
`CCOC(=O)CSc1nc2c(c(=O)n(Cc3ccccc3Cl)c(=O)n2C)n1C` was tested, and the B-score was “inactive”.
With `O=C(Nc1cccc(S(=O)(=O)Nc2ccc(Cl)cc2)c1)c1ccc2c(c1)OCCO2` the B-score was -9.14 (active).
With `Cc1cc(C)cc(OCC(=O)O/N=C(\N)Cc2ccc([N+](=O)[O-])cc2)c1` the B-score was “inactive”.
`O=C(CNS(=O)(=O)c1ccccc1)NCC(=O)OCc1ccccc1F` was tested, and the B-score was “inactive”.
In the case of `O=C(N/N=C/c1cccc(O)c1)c1cc2c(ccc3ccccc32)o1`, the B-score is reported as “inactive”.
`COc1ccc2c(c1)c(=Cc1ccc(N(C)C)cc1)c1cc(-c3ccccc3)[n+](C)n12` was tested, and the B-score was -15.6 (active).
In the case of `O=C(CSc1nnc(-c2ccncc2)n1-c1ccc(Cl)cc1)Nc1ccc(C(=O)O)cc1`, the B-score is reported as “inactive”.
With `N/C(=N\OC(=O)CCn1cccc(C(F)(F)F)c1=O)c1ccc(OC(F)(F)F)cc1` the B-score was “inactive”.
`C/C(=N/NC(=O)c1ccc(Br)o1)c1ccc(C)o1` was tested, and the B-score was “inactive”.
For `CC(Sc1nnc(CNC(=O)c2ccccc2F)n1C)C(=O)Nc1nccs1` (centres undefined), the B-score was “inactive”.
In the case of `Cc1ccc(O)c(CNc2nc3ccccc3[nH]2)c1`, the B-score is reported as “inactive”.
In the case of `O=C(OCC(O)C(O)COC(=O)c1ccccc1)c1ccccc1` (centres undefined), the B-score is reported as “inactive”.
`COc1ccc(N2CCN(C3CCCCC3NS(=O)(=O)c3ccccc3)CC2)cc1` (centres undefined) was tested, and the B-score was “inactive”.
With `Cc1nc(=O)c(-c2ccccc2)c(C)n1-c1ccc(Br)cc1` the B-score was “inactive”.
With `COc1cc(Cl)c(S(=O)(=O)N2CCN(Cc3ccc4c(c3)OCO4)CC2)cc1Cl` the B-score was -11.5 (active).
With `Cc1ccc(SCC(=O)Nc2ccc3c(c2)OCCO3)cc1` the B-score was “inactive”.
In the case of `O=C(N/N=C/c1sc(N2CCCCC2)nc1-c1cccs1)c1cccnc1`, the B-score is reported as -10.7 (active).
With `N/C(Cc1ccc([N+](=O)[O-])cc1)=N\OC(=O)COc1ccc2ccccc2c1` the B-score was -8.91 (active).
For `O=C(CN(CC1CCCO1)C(=O)CNS(=O)(=O)c1ccc(Cl)cc1)NCc1ccccc1` (centres undefined), the B-score was “inactive”.
`CCN(CC(=O)NCc1ccc(Cl)cc1)C(=O)CSc1ccccc1` was tested, and the B-score was “inactive”.
`COc1ccc(S(=O)(=O)NCCOc2ccccc2)cc1F` was tested, and the B-score was “inactive”.
`CCOc1ccc(NC(=O)c2ccccc2NS(C)(=O)=O)cc1` was tested, and the B-score was “inactive”.
For `Cc1ccc(NC(=O)COc2ccc(-n3ccnc3)cc2)cc1Cl`, the B-score was “inactive”.
`Cc1cc(C)c(NC(=O)C[N+](C)(C)CC(O)COc2cccc3ccccc23)c(C)c1` (centres undefined) was tested, and the B-score was “inactive”.
`COc1ccc(-c2cc(C(=O)N3CCN(Cc4ccc5c(c4)OCO5)CC3)on2)cc1OC` was tested, and the B-score was “inactive”.
With `COc1cccc(COC(=O)C2CCN(S(=O)(=O)c3ccc(Cl)cc3)CC2)c1OC` the B-score was “inactive”.
For `Cc1occc(=O)c1OCc1ccc(F)cc1`, the B-score was “inactive”.
With `Cn1c(=O)c2sccc2n(Cc2ccc(Br)cc2)c1=O` the B-score was “inactive”.
For `Cc1ccc(C)c(S(=O)(=O)Nc2cccc(-n3cnnn3)c2)c1`, the B-score was “inactive”.
`O=C(OCN1C(=O)c2ccccc2C1=O)/C(=C\c1ccco1)NC(=O)c1ccccc1` was tested, and the B-score was “inactive”.
`Cc1cccc(C(=O)N2CCN(S(=O)(=O)N3CCCCC3)CC2)c1` was tested, and the B-score was “inactive”.
`CCCN1Cc2cccc(C(=O)Nc3ccc(S(=O)(=O)N4CCCCCC4)cc3)c2C1=O` was tested, and the B-score was “inactive”.
In the case of `NC(=O)C1CCN(C(=O)CC2C(=O)NCCN2Cc2cccc(Oc3ccccc3)c2)CC1` (centres undefined), the B-score is reported as “inactive”.
With `CC1(C)CC(N2CCN(C(c3ccccc3)c3ccccc3)CC2)=CC(=[N+]2CCCCC2)C1` the B-score was -8.86 (active).
In the case of `O=C(NCc1ccco1)C(=O)c1cn(CC(=O)N2CCCCCC2)c2ccccc12`, the B-score is reported as “inactive”.
In the case of `CCn1cc(C(=O)N2CCN(Cc3ccc4c(c3)OCO4)CC2)c2cc(OC)c(OC)cc2c1=O`, the B-score is reported as “inactive”.
For `Cc1c(C(=O)NC2CCCCC2)oc2ccccc12`, the B-score was “inactive”.
In the case of `O=C(NCCc1c[nH]c2ccccc12)c1cc2ccccc2oc1=O`, the B-score is reported as “inactive”.
With `Cc1cc(OCCCCOc2ccc(C#N)cc2)ccc1[N+](=O)[O-]` the B-score was -9.68 (active).
With `Cc1cc(C)c(C)c(S(=O)(=O)N[C@@H](C)C(=O)OC(C)C(=O)NC(N)=O)c1C` (some centres undefined) the B-score was “inactive”.
For `CCOC(=O)N1CCN(Cc2nc(Cc3cccc(C(F)(F)F)c3)no2)CC1`, the B-score was “inactive”.
`Cc1ccc(NC(=O)COC(=O)CNC(=O)c2ccc(Cl)cc2Cl)cc1S(=O)(=O)N1CCOCC1` was tested, and the B-score was -10.7 (active).
In the case of `Cc1cccc(NC(=O)c2sc3nc4c(c(-c5ccco5)c3c2N)CCC4)c1`, the B-score is reported as -11.4 (active).
`Cc1ccc(C(CNC(=O)Nc2ccccc2)N2CCN(C)CC2)cc1` (centres undefined) was tested, and the B-score was “inactive”.
`O=C1CCCN2N=C(SCC(=O)Nc3ccc(Br)cc3)SC2=N1` was tested, and the B-score was “inactive”.
`Cc1ccc(NC(=O)c2cc([N+](=O)[O-])ccc2Cl)c(O)c1` was tested, and the B-score was -10.1 (active).
For `O=C(c1cc(-c2ccc(O)cc2)on1)N1CCOCC1`, the B-score was “inactive”.
With `Cc1ccc(NC(=O)CCC(=O)N2CCC(c3ccccc3)=N2)cc1S(=O)(=O)N1CCCCC1` the B-score was “inactive”.
In the case of `COc1ccc(C(F)(F)F)cc1N/C=C\c1nnnn1-c1ccc(C)cc1`, the B-score is reported as “inactive”.
`O=C(c1c(F)cccc1Cl)N1CCN(S(=O)(=O)c2ccc3c(c2)OCCCO3)CC1` was tested, and the B-score was “inactive”.
In the case of `COc1ccccc1N1CCN(C(=O)c2cn(-c3ccccc3)nc2-c2cccnc2)CC1`, the B-score is reported as “inactive”.
With `CCC(C)(C)NC(=O)C(c1ccc(O)cc1)N(Cc1ccco1)C(=O)CCC(=O)Nc1ccccn1` (centres undefined) the B-score was “inactive”.
In the case of `COc1ccc(C(C)=O)cc1CN1C(=O)NC2(CCCCC2C)C1=O` (centres undefined), the B-score is reported as “inactive”.
For `COc1ccc(C(CCNCc2ccccc2F)c2ccc(F)cc2)cc1` (centres undefined), the B-score was “inactive”.
With `CC(C)Oc1ccc(C2NC(=O)NC2=O)cc1` (centres undefined) the B-score was “inactive”.
In the case of `CCc1cc(-c2n[nH]c(=S)n2CC(C)C)cs1`, the B-score is reported as “inactive”.
For `C=CCSc1nnc(N2C(=O)C(O)=C(C(=O)c3ccco3)C2c2ccc(F)cc2)s1` (centres undefined), the B-score was -10.6 (active).
In the case of `Cc1cc(OC(=O)c2c(Cl)cccc2Cl)nc(C)n1`, the B-score is reported as “inactive”.
`CC(C)CCNC(=O)C(C)N(C(=O)Cn1nnc(-c2ccc(F)cc2)n1)C1CCCC1` (centres undefined) was tested, and the B-score was -9.19 (active).
`Cc1cccc(N(Cc2ccccc2)C(=O)c2ccccc2F)c1` was tested, and the B-score was -9.35 (active).
For `COc1ccc(N2CCN(CCNC(=O)Nc3cc(Cl)ccc3Cl)CC2)cc1`, the B-score was “inactive”.
`CCOc1ccc(-c2nc(N)ncc2-c2ccccc2OC)c(O)c1` was tested, and the B-score was “inactive”.
In the case of `COCCn1c(=O)[nH]c2cc(C(=O)NCc3cccnc3)ccc2c1=O`, the B-score is reported as “inactive”.
`CC1(C)Cc2ccccc2-c2nnc(-c3cccc(O)c3)n21` was tested, and the B-score was “inactive”.
In the case of `c1ccc(C2c3[nH]c4ccccc4c3CCN2Cc2cccn2-c2cccnc2)nc1` (centres undefined), the B-score is reported as “inactive”.
In the case of `CC1(C)CC(=O)C/C(=N\NC(=O)c2cccs2)C1`, the B-score is reported as “inactive”.
For `O=C(COc1ccc2c(C(F)(F)F)cc(=O)oc2c1)Nc1ccc2c(c1)OCCO2`, the B-score was “inactive”.
`Cc1cccc(-c2c(NC(=O)c3ccco3)oc3ccc(Cl)cc3c2=O)c1` was tested, and the B-score was “inactive”.
With `COc1ccccc1N1CCC(N2CCN(CC(C)(C)C)C(CCO)C2)CC1` (centres undefined) the B-score was “inactive”.
For `O=S(=O)(c1cccc(-c2cn3ccccc3n2)c1)N1CCCC1`, the B-score was “inactive”.
In the case of `CC(O)c1nc2ccccc2n1Cc1ccc([N+](=O)[O-])cc1` (centres undefined), the B-score is reported as “inactive”.
In the case of `CN(CC(=O)Nc1ccc(S(=O)(=O)N2CCCC2)cc1)Cc1ccc(Cl)c(Cl)c1`, the B-score is reported as “inactive”.
For `O=C(CC(c1ccccc1)c1cc(Cl)ccc1O)NCCN1CCOCC1` (centres undefined), the B-score was “inactive”.
For `COc1cccc(CN(C)CC(=O)Nc2ccccc2C(=O)Nc2ccccc2)c1`, the B-score was “inactive”.
In the case of `Cc1ccc(C(=O)OCC(=O)NC(=O)Cc2ccccc2)c(O)c1`, the B-score is reported as “inactive”.
For `CC[n+]1cc(C)ccc1/C=C/c1ccc(N(C)C)cc1`, the B-score was -8.95 (active).
For `O=C(Nc1ccc(Cl)cn1)c1ccc2c(c1)OCCO2`, the B-score was “inactive”.
For `COc1cc(CNCc2ccc(OC)c3ccccc23)cc(OC)c1OC`, the B-score was “inactive”.
`CCNC(=O)CC1C(=O)N(c2ccc(OC)cc2)C(=S)N1CCc1ccncc1` (centres undefined) was tested, and the B-score was “inactive”.
With `COc1ccc(CN2CCN(C(=O)c3cc(C4CC4)nn3-c3ccccc3)CC2)cc1F` the B-score was “inactive”.
`Cc1ccc(NC(=S)N2CCCC(c3ccccc3)=N2)cc1` was tested, and the B-score was -8.89 (active).
For `CC(Sc1nc2ccccc2c(=O)n1Cc1ccco1)C(=O)c1ccccc1` (centres undefined), the B-score was -8.93 (active).
With `CC(NCc1cccs1)C(=O)Nc1cc(Cl)cc(Cl)c1` (centres undefined) the B-score was -9.85 (active).
In the case of `COc1ccccc1CNC(=O)COc1ccc(C)nc1[N+](=O)[O-]`, the B-score is reported as “inactive”.
For `CCN(CC(=O)Nc1cc(Cl)ccc1C)C(=O)Cn1c(=O)cnc2ccccc21`, the B-score was “inactive”.
`COc1ccc(Cl)cc1C=CC=Nc1ccc(S(N)(=O)=O)cc1` was tested, and the B-score was “inactive”.
